Inconclusive results are not listed. Values without a mark were called inactive. The list shows a part of the results. Active and inactive are the calls of the source. The call rests on the fitted dose curve; in most records, active means well fitted curve in the direction sought with a large enough effect; inconclusive means small, poorly fitted or top-dose-only effect, or another doubt; inactive means no such curve, though single readings can be large; an effect the other way counts as inactive or inconclusive.

Here are results for 20 compounds from PubChem BioAssay (NCATS).

A short description of assay [1]: qHTS for Inhibitors of Plasmodium falciparum (DD2) proliferation (AID 504314).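 Further: parasite DNA measured by SYBR Green fluorescence after red cell lysis; plate controls were DMSO vehicle for no effect and artemisinin wells for full effect.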 Put shortly: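 P. falciparum Dd2 is grown in erythrocytes with test compound for 72 h at 37C under 5% CO2. Growth is scored by SYBR Green I fluorescence after detergent lysis, relative to artemisinin (0.29 uM) and DMSO controls.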
Assay [2] can be described thus: qHTS for Inhibitors of Plasmodium falciparum (GB4) proliferation (AID 504315).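 Further: 0% = DMSO vehicle and -100% = 0.29 µM artemisinin control; nearly all actives have a fitted effect of over 50% in size.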 The method in brief: (§1)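 Parasite growth measured as SYBR Green DNA fluorescence (ex 485, em 535 nm) after overnight lysis following 72 h culture at 37 °C, 0.3% parasitemia, 2.5% hematocrit. Values normalized against DMSO and 0.29 uM artemisinin controls, with plate-stack correction.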
(In qHTS, concentration-response curves come from the screen itself.)

Assay [3] in a line: qHTS for Inhibitors of Plasmodium falciparum (7G8) proliferation (AID 504316).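 Further: series mostly up to about 6.7 µM; 0% = DMSO vehicle and -100% = 0.29 µM artemisinin full kill; nearly all actives have a fitted effect of over 65% in size.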 The method in brief: as §1
Assay [4] in a line: qHTS for Inhibitors of Plasmodium falciparum (HB3) proliferation (AID 504318).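 Further: 0% = DMSO vehicle and -100% = artemisinin control; nearly all actives have a fitted effect of over 60% in size.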 The method in brief: as §1
The nature of assay [5]: qHTS for Inhibitors of Plasmodium falciparum (CP250) proliferation (AID 504320).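 Further: plate controls were DMSO vehicle for no effect and 0.29 µM artemisinin control for full effect.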 Put shortly:
as §1

Assay [6] deals with Rap guanine nucleotide exchange factor 3 (Homo sapiens) (UniProt O95398). Description: Confirmatory qHTS for agonist of cAMP-regulated guanine nucleotide exchange factor 3 (EPAC1) (AID 1645881).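 Further: EPAC1 catalysed release of BODIPY-GDP from Rap1B seen as fluorescence loss; 100% = effect of cAMP agonist control; nearly all actives have a fitted effect of over 75% in size.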
Assay [7] deals with Rap guanine nucleotide exchange factor 4 (Homo sapiens) (UniProt Q8WZA2). Description: Confirmatory qHTS for agonist of cAMP-regulated guanine nucleotide exchange factor 4 (EPAC2) (AID 1645884).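 Further: nucleotide exchange releases bodipy-GDP from Rap1 and this lowers its fluorescence; on the % scale 0 is the no-effect control and ±100 the full control effect; nearly all actives have a fitted effect of over 65% in size.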
For assay [8] the target is unchanged. Description: Confirmatory qHTS for antagonist of cAMP-regulated guanine nucleotide exchange factor 4 (EPAC2) (AID 1645885). Further: nearly all actives have a fitted effect of over 25% in size. Further: potency means the concentration at half of the fitted maximal effect. On activity change, negative = inhibition: on the % scale 0 is the no-effect control and ±100 the full control effect.
For assay [9], the target named is Rap guanine nucleotide exchange factor 3 (Homo sapiens) (UniProt O95398). Description: Counterscreen qHTS for antagonist of cAMP-regulated guanine nucleotide exchange factor 3 (EPAC1) (AID 1645888).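 Further: fluorescence loss as bound BODIPY-GDP is released from Rap1B; % of control where 0% means no effect.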 Put shortly:
(§2)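 Rap1B–BODIPY-GDP (250 nM) with 50 uM GDP; compounds pin-transferred to 9.74 nM–152 uM final (activator) or from 7.32 nM upwards (inhibitor). Fluorescence Ex/Em 480/540 nm read at 5 and 30 min, then after adding cAMP or buffer, at room temperature.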
Background: The purpose of a counterscreen is to sort out artefacts and off-target activity.

For assay [10] the target is unchanged. Description: Counterscreen qHTS for agonist of cAMP-regulated guanine nucleotide exchange factor 3 (EPAC1) (AID 1645889). Further: nearly all actives have a fitted effect of over 40% in size. Further: potency means the concentration at half of the fitted maximal effect. On activation: % of control where 0% means no effect. Put shortly: as §2
For assay [11], the target named is DNA polymerase eta (Homo sapiens) (UniProt Q9Y253). Kind of assay: qHTS for Inhibitors of Polymerase Eta: Confirmatory Assay for Cherry-picked Compounds (AID 720502). Further: potency means the concentration at half of the fitted maximal effect. Conditions: Pol eta primer extension, TAMRA/BHQ fluorescence, 10 min. Put shortly: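 Compounds are preincubated 15 min at room temperature with 10 nM human Pol eta, with buffer-only wells serving as negative control. Adding 50 nM final substrate starts the reaction, and TAMRA fluorescence is read over 10 min.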

Assay [12] has as its target Tumor susceptibility gene 101 protein (Homo sapiens) (UniProt Q99816). Description: qHTS Assay for Iinhibitors of HIV-1 Budding by Blocking the Interaction of PTAP/TSG101: Hit Validation (AID 651600). Further: nearly all actives have a fitted effect of over 70% in size. Further: potency means the concentration at half of the fitted maximal effect. On activity change, negative = inhibition: on the % scale 0 is the no-effect control and ±100 the full control effect. The method in brief: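 Measuring PTAP–Tsg101 interaction by FP: protein at 10 uM and fluorescent peptide at 50 nM (final), buffer 10 mM HEPES pH 7.5 with 0.15 M NaCl, 3 mM EDTA, 0.1 mM TCEP, 0.01% Tween 20; 20 min incubation, r.t.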

A short description of assay [13]: qHTS for Inhibitors of the vitamin D receptor (VDR): Hit Validation using a Texas Red Assay (AID 602201). Further: potency means the concentration at half of the fitted maximal effect. The method in brief: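 Fluorescence polarization with 1.5 uM VDR-LBD, LG19078 and 7 nM Texas Red (final). After 2 hours at ambient temperature, read at Ex 595 nm/Em 615 nm.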

Chain of Tumor susceptibility gene 101 protein (Homo sapiens) (Q99816 whole entry, looked up): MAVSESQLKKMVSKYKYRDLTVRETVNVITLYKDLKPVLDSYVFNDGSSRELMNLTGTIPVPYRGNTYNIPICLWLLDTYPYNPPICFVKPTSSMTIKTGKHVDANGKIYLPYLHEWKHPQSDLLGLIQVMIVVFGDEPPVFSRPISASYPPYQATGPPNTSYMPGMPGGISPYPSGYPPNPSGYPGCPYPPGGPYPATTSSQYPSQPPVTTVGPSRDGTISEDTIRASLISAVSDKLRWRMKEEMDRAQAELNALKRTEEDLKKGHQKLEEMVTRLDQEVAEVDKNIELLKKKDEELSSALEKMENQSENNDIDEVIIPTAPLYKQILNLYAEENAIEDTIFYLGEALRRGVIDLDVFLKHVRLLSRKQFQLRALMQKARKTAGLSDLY
Chain of Rap guanine nucleotide exchange factor 4 (Homo sapiens) (Q8WZA2 whole entry, looked up): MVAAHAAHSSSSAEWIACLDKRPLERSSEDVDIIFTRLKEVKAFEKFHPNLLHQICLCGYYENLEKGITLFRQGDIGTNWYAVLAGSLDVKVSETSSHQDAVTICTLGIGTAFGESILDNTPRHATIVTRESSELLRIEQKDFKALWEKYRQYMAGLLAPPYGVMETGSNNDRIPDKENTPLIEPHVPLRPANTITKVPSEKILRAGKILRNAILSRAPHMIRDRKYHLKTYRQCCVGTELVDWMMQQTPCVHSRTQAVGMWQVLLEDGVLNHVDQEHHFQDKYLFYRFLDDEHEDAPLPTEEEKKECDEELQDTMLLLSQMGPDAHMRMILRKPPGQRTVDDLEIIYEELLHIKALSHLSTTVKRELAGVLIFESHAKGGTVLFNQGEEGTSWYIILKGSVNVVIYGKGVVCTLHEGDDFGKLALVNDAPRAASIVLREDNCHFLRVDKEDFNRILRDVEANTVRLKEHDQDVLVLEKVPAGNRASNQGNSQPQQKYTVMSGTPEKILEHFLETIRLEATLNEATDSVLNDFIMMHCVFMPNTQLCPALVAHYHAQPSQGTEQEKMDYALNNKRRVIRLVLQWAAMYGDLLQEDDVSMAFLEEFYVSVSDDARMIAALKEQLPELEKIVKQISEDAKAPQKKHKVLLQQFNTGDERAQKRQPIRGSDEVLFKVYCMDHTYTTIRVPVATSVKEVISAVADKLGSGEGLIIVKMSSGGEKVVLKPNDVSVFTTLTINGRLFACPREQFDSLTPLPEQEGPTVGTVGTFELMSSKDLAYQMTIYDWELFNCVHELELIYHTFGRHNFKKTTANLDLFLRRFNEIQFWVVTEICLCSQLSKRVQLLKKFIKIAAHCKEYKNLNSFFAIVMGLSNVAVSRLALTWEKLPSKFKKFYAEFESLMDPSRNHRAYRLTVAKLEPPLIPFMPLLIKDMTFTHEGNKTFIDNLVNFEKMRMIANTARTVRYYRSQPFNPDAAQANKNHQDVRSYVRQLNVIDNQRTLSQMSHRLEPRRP
Chain of Rap guanine nucleotide exchange factor 3 (Homo sapiens) (O95398 whole entry, looked up): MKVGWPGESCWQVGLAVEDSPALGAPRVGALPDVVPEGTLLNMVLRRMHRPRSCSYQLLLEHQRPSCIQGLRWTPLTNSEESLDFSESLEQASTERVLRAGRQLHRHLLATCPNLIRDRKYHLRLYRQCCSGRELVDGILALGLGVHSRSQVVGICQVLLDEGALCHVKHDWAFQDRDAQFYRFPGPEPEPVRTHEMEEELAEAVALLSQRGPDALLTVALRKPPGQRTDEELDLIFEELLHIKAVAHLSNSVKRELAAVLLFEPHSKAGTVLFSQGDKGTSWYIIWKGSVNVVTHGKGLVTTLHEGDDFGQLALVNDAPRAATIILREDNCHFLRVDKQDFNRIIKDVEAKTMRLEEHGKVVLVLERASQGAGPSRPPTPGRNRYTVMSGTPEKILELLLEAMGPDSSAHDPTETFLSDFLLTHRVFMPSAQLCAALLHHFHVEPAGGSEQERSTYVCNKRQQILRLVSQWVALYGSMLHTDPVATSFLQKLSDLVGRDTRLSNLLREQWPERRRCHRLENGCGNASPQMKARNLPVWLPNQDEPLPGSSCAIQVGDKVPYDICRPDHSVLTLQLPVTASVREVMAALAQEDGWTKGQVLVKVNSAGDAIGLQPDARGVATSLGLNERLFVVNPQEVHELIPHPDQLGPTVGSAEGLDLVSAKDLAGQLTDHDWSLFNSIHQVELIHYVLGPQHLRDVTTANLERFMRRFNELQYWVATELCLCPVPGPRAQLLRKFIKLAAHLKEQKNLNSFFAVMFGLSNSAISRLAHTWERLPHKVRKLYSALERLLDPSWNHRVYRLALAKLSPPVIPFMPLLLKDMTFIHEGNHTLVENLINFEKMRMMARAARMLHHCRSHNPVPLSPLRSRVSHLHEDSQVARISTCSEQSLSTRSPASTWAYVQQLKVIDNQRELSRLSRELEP
Chain of DNA polymerase eta (Homo sapiens) (Q9Y253 whole entry, looked up): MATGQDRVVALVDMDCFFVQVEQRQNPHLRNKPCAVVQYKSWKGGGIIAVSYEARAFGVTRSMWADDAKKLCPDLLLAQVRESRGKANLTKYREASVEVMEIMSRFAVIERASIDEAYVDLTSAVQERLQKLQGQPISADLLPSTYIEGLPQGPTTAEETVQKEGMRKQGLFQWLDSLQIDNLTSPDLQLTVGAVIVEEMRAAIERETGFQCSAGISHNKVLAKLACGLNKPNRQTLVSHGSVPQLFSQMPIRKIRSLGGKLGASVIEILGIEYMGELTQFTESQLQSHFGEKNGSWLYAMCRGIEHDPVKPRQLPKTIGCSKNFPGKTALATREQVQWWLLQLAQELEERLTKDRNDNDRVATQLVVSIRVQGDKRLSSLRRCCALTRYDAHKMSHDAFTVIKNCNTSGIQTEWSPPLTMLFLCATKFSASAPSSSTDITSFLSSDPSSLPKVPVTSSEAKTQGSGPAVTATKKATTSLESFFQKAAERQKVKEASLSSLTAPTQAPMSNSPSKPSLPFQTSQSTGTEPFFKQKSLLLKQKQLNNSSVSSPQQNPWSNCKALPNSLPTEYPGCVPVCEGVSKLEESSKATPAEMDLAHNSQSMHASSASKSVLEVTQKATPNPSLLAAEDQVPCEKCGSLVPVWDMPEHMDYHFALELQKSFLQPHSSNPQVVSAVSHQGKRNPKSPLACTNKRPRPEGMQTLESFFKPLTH

On to `COC(=O)C1=C(C)N(Cc2ccccc2)C(=O)N[C@H]1c1cccc(C(F)(F)F)c1`, for which the outcome in [1], in [2], in assay [3], in assay [4] and in [5] was inactive. The Potency result in assay [6] and in [8] was “inactive” throughout. The activation in assay [7] is 7.76% [at 17.1 µM, percent relative to cAMP agonist control]; in assay [10], 10.2% [at 30.8 µM]. Further, in [9], the activity change, negative = inhibition was -21.1% [at 30.8 µM].
For the compound `COc1cc(NC2c3ncccc3C(=O)N2Cc2ccco2)cc(OC)c1` (stereo not given), the Potency entry in [6], in assay [7], in assay [8], in assay [9] and in assay [10] was “inactive” in each case.
With `CCOc1ccccc1Cn1c(=O)oc2ccc(C)cc21`, the Potency result in assay [6], in [7], in [8], in assay [9] and in assay [10] was “inactive” throughout.
In the case of `NC(CSC(c1ccccc1)(c1ccccc1)c1cccc2ccccc12)C(=O)O` (stereo not given), the Potency entry in assay [6] and in assay [8] was “inactive” each time. The activation is -1.78% [at 17.1 µM, percent relative to cAMP agonist control] in assay [7] and 5.6% [at 30.8 µM] in assay [10].
For the compound `O=C(Nc1nc(-c2ccco2)c(-c2ccco2)s1)c1ccco1`, the Potency in [11] was 26.9 µM (active). Besides, the Potency result in assay [6] and in assay [8] was “inactive” each time. In addition, the activation in assay [7] is 2.72% [at 17.1 µM, percent relative to cAMP agonist control]. For the same compound, the activity change, negative = inhibition in assay [9] was 0.168% [at 30.8 µM].
For the compound `COC(=O)CC1(c2ccc(OC)cc2)C(=O)c2ccccc2C1=O`, the Potency entry in assay [6], in assay [7], in assay [8] and in [10] was “inactive” in each case.
For `CNC(=O)c1ccc(Nc2nnc(-c3ccc(O)cc3)c3ccccc23)cc1`, the Potency result in [6], in [7], in [8] and in assay [10] was “inactive” in each case.
Consider `CCCCn1c(CNC(=O)C23CC4CC(CC(C4)C2)C3)nnc1SCC(=O)Nc1nnc(C)s1`, for which the Potency entry in assay [6] and in [8] was “inactive” in each case. In addition, the activation in assay [7] is 3.57% [at 17.1 µM, percent relative to cAMP agonist control]; in assay [10] it was 1.72% [at 30.8 µM].
Turning to `COc1ccc2nc(N3CCCC3)c(C#N)cc2c1`, the Potency result in assay [12], in [6] and in assay [8] was “inactive” in each case. Further, the activation in assay [7] was 3.12% [at 17.1 µM, percent relative to cAMP agonist control]. For the same compound, the activity change, negative = inhibition in assay [9] was -11.6% [at 30.8 µM].
`CC(C)C(=O)Nc1nc2c(s1)CC(C(C)(C)C)CC2` (stereo not given): the Potency entry in assay [6], in [7], in assay [8] and in [10] was “inactive” in each case.
In the case of `Cc1cccc(N2C(=O)C(O)=C(C(=O)c3cccs3)C2c2cccc(Oc3ccccc3)c2)n1` (stereo not given), the Potency entry in assay [6], in assay [7], in assay [8] and in [10] was “inactive” in each case.
On to `O=C(CCl)N1c2ccccc2Oc2ccc3ccccc3c21`, for which the Potency result in assay [12], in assay [6], in assay [7], in [8] and in assay [9] was “inactive” in each case. Also, the Potency in assay [10] is 35.5 µM (active).
In the case of `O=C1/C(=C/c2ccco2)Oc2c1ccc(O)c2CN1CCCCC1`, the Potency is 32.6 µM (active) in assay [12] and 84.9 µM (active) in assay [8]. Moreover, the Potency result in [6], in [7], in assay [9] and in assay [10] was “inactive” in each case.
Regarding `C=CCn1c(=O)/c(=C/c2ccc(C)o2)s/c1=C(/C#N)C(=O)c1ccccc1`, the Potency in [12] is 18.3 µM (active). Besides, the Potency entry in [6] and in assay [8] was “inactive” in each case. For the same compound, the activation in [7] is 3.1% [at 17.1 µM, percent relative to cAMP agonist control]; in assay [10], 34.7% [at 30.8 µM]. In addition, in assay [9], the activity change, negative = inhibition is -7.69% [at 30.8 µM].
For the compound `O=C(NNc1cc(Br)c(O)c(Br)c1)c1ccccc1`, the Potency in assay [13] was 25.1 µM (active). Besides, the Potency entry in assay [6] and in assay [8] was “inactive” each time. The activation is -6.77% [at 17.1 µM, percent relative to cAMP agonist control] in assay [7] and 11.6% [at 30.8 µM] in assay [10]. For the same compound, the activity change, negative = inhibition in [9] is -6.86% [at 30.8 µM].
On to `C[C@H](CO)N1C[C@H](C)[C@@H](CN(C)Cc2ccc(Cl)c(Cl)c2)Oc2c(NC(=O)CCC(F)(F)F)cccc2C1=O`, for which the Potency result in assay [6], in assay [7] and in [10] was “inactive” throughout. Besides, in assay [8], the Potency is 19 µM (active).
On to `Cc1c2ccccc2nc2c(F)c(NC(C)C)c(F)c(F)c12`, for which the Potency entry in [12], in assay [6], in assay [7], in [8] and in assay [9] was “inactive” each time.
Take `COc1ccc(OC)c2c1C(=O)c1ccccc1C2=O`: in assay [12], the Potency is 14.6 µM (active). In addition, the Potency result in assay [6], in assay [7], in [8] and in assay [9] was “inactive” throughout.
As for `CCOC(=O)c1nc(C)nc(Sc2n[nH]c(-c3cc(Cl)cc(Cl)c3)n2)c1C`, the Potency result in assay [6] and in [8] was “inactive” in each case. The activation in assay [7] is 2.66% [at 17.1 µM, percent relative to cAMP agonist control]; in assay [10] it was 19.4% [at 30.8 µM].
With `COCOCCn1cc(CN2CCS(=O)(=O)N(Cc3ccc(-c4ccc(OC)cc4)cc3)C(CC(C)C)C2=O)nn1` (stereo not given), the Potency entry in assay [6], in assay [7], in [8] and in [10] was “inactive” in each case.
